Records with an inconclusive call do not appear. The source made the active and inactive calls. Rule for the calls, unless noted: active = hit-call score of the fitted dose curve at least 0.9, where 1 is the maximum; inactive = score below 0.9.
Key:
[1] = CCTE_Shafer_MEA_dev_per_network_spike_spike_percent: CCTE's Neural Network Formation Assay for Percent of Spikes in a Network Spike, Shafer Lab (AID 2284054)
Method in brief: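 Read-out: percent of spikes falling in a 0.05 s window at network-spike peak, from spontaneous MEA recordings on days 5, 7, 9 and 12; trapezoidal AUC; loss of signal versus DMSO. Rat cortical cultures, compound present throughout.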

[2] = CCTE_Shafer_MEA_dev_LDH: CCTE's Lactate Dehydrogenase Assay for Cytotoxicity in the Neural Network Formation Assay, Shafer Lab (AID 2284068; active = hit-call score of the fitted dose curve at least 0.9, where 1 is the maximum;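 note: exposure for twelve days from plating with re-dosing on DIV 5 and 9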)
Method in brief: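 Cytotoxicity companion to network-formation recordings: rat cortical neurons received compound over 12 days of development, re-dosed at DIV 5 and 9 feeds. Viability was inferred from LDH enzyme activity relative to DMSO.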

[3] = CCTE_Shafer_MEA_dev_AB: CCTE's Alamar Blue Assay for Cytotoxicity in the Neural Network Formation Assay, Shafer Lab (AID 2284083; active = hit-call score of the fitted dose curve at least 0.9, where 1 is the maximum;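 note: resazurin reduction fluorescence as viability of cultured neurons; twelve days of exposure from plating with re-dosing on DIV 5 and 9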)
Method in brief: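 Fluorescent resazurin reduction serves as the viability read-out, with DMSO as negative control and baseline. Cells were primary rat cortical neurons grown on MEA plates and dosed from day 0 to day 12, treatment renewed on DIV 5 and 9.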

[4] = CCTE_Shafer_MEA_dev_mutual_information_norm: CCTE's Neural Network Formation Assay for Mutual Information Normalization, Shafer Lab (AID 2284091);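 note: mutual information between electrodes summarised as area under curve across four recording days; potency is for a decrease in mutual information relative to DMSO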
Method in brief: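 Neurons from rat cortex were seeded at 1.5 x 10^5 cells/well onto PEI-coated MEAs in a laminin drop, then exposed to compound from day 0 for twelve days. Network recordings on four days gave mutual information, summarised by AUC relative to DMSO.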

[5] = CCTE_Shafer_MEA_dev_correlation_coefficient_mean: CCTE's Neural Network Formation Assay for Mean Correlation Coefficient, Shafer Lab (AID 2284093);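 note: well mean pairwise spike train correlation integrated as AUC over recording days 5 to 12; potency fitted for loss of correlation relative to DMSO vehicle wells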
Method in brief: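 Read-out: well-mean correlation coefficient of spike trains between electrode pairs, collapsed over four recording days as trapezoidal area-under-the-curve. Developing rat cortical neuron networks grown on MEAs received test chemical continuously from plating.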

[6] = CCTE_Mundy_HCI_Cortical_Synap_Neur_Matur_NeuriteSpotCountPerNeuriteLength: CCTE's Synaptogenesis and Neurite Maturation Assay in rat cortical cells for Neurite Spot Count per Neurite Length, Mundy Lab (AID 2284210)
Method in brief: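 Read-out: synaptophysin puncta counted along MAP2-stained neurites, normalised to neurite length, by automated high-content imaging. Rat cortical cells; AraC DIV 5; chemical dosing DIV 7; termination DIV 12. DMSO baseline.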

[7] = CCTE_Mundy_HCI_Cortical_Synap_Neur_Matur_BPCount: CCTE's Synaptogenesis and Neurite Maturation Assay in rat cortical cells for Branch Point Count, Mundy Lab (AID 2284211)
Method in brief: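 In this multiplexed morphology assay, cortical cells from rat receive chemicals at DIV 7 and are fixed at DIV 12, then immunostained and imaged; branch points are counted, with DMSO as baseline.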

[8] = CCTE_Mundy_HCI_Cortical_NOG_NeuriteCount: CCTE's Neurite Outgrowth Assay in rat cortical cells for Neurite Count, Mundy Lab (AID 2284212);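 note: cells fixed about two days after chemical exposure began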
Method in brief: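 Rat cortical primary cells; compound added 2 h post-plating, 1/10 dilution of working solution. Anti-betaIII-tubulin/AF488 ICC; ArrayScan neurite count vs DMSO.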

[9] = CCTE_Mundy_HCI_Cortical_NOG_NeuriteLength: CCTE's Neurite Outgrowth Assay in rat cortical cells for Neurite Length, Mundy Lab (AID 2284213);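 note: neurites imaged about 48 to 50 h after chemical exposure began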
Method in brief: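 First, rat primary cortical cells were plated and, 2 h later, given test chemical as a 1/10 dilution. Finally, βIII-tubulin immunostaining enabled automated imaging of neurite length.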

[10] = CCTE_Mundy_HCI_Cortical_Synap_Neur_Matur_NeuriteLength: CCTE's Synaptogenesis and Neurite Maturation Assay in rat cortical cells for Neurite Length, Mundy Lab (AID 2284214)
Method in brief: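 Read-out: high-content imaging of MAP2-labelled neurites, with synaptophysin and Hoechst co-stain, in rat cortical cultures fixed at DIV 12. Activity fitted in positive direction relative to DMSO baseline.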

[11] = CCTE_Mundy_HCI_Cortical_Synap_Neur_Matur_NeuriteSpotCountPerNeuron: CCTE's Synaptogenesis and Neurite Maturation Assay in rat cortical cells for Neurite Spot Count per Neuron Count, Mundy Lab (AID 2284215)
Method in brief: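 Read-out: neurite-associated synaptophysin puncta per neuron, imaged by high-content analysis after MAP2, synaptophysin and Hoechst staining. Rat primary cortical cultures, dosed DIV 7 through DIV 12; DMSO served as baseline.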

[12] = CCTE_Mundy_HCI_Cortical_Synap_Neur_Matur_SynapseCount: CCTE's Synaptogenesis and Neurite Maturation Assay in rat cortical cells for Synapse Count, Mundy Lab (AID 2284218)
Method in brief: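 Read-out: synapse number per neuron, automated high-content imaging of fixed cells immunostained for MAP2 and synaptophysin plus Hoechst nuclei. Rat primary cortical cultures, AraC at DIV 5, chemical dosing DIV 7–12. Positive-direction fit relative to DMSO.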

[13] = CCTE_Mundy_HCI_hN2_NOG_NeuriteLength: CCTE's Neurite Outgrowth Assay in human hN2 cells for Neurite Length, Mundy Lab (AID 2284220; active = hit-call score of the fitted dose curve at least 0.9, where 1 is the maximum)
Method in brief: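 Read-out is neurite length from high-content imaging of βIII-tubulin/Alexa Fluor-488-labelled neurons, referenced to DMSO controls.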

[14] = CCTE_Mundy_HCI_hN2_NOG_NeuronCount: CCTE's Neurite Outgrowth Assay in human hN2 cells for Neuron Count, Mundy Lab (AID 2284221; active = hit-call score of the fitted dose curve at least 0.9, where 1 is the maximum)
Method in brief: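 Read-out is the number of betaIII-tubulin-positive neurons imaged by automated high-content analysis, with DMSO as negative control.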

[15] = CCTE_Mundy_HCI_Cortical_Synap_Neur_Matur_NeuriteCount: CCTE's Synaptogenesis and Neurite Maturation Assay in rat cortical cells for Neurite Count, Mundy Lab (AID 2284222);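 note: exposure from day 7 to day 12 in vitro with readout at day 12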
Method in brief: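 Chemical exposure runs DIV 7–12 in rat cortical cultures, glia suppressed by AraC at DIV 5; measurement is at DIV 12. Imaging-derived neurite counts are fitted against DMSO baseline.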

[16] = CCTE_Mundy_HCI_Cortical_Synap_Neur_Matur_CellBodySpotCount: CCTE's Synaptogenesis and Neurite Maturation Assay in rat cortical cells for Cell Body Spot Count, Mundy Lab (AID 2284223)
Method in brief: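 Read-out: cell body-associated synaptophysin puncta per neuron, imaged after MAP2, synaptophysin and Hoechst staining. Rat cortical cells, AraC DIV 5, chemical dosing DIV 7, fixation DIV 12. Activity fitted in positive direction relative to DMSO baseline.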

[17] = CCTE_Mundy_HCI_hNP1_Pro_ResponderAvgInten: CCTE's Proliferation Assay in human neuroprogenitor cells, Mundy Lab (AID 2284224; active = hit-call score of the fitted dose curve at least 0.9, where 1 is the maximum;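 note: human neural progenitor cells hNP1 derived from WA09 embryonic stem cells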)
Method in brief: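 Proliferation read as average intensity of BrdU-positive cells, imaged at 26.25 h post-dosing: chemical exposure started after 40–44 h culture, BrdU during final 4 h, paraformaldehyde fixation. Positive-direction fit relative to DMSO.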

[18] = CCTE_Mundy_HCI_Cortical_NOG_NeuronCount: CCTE's Neurite Outgrowth Assay in rat cortical cells for Neuron Count, Mundy Lab (AID 2284236; active = hit-call score of the fitted dose curve at least 0.9, where 1 is the maximum;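 note: neurons counted by imaging betaIII-tubulin and Hoechst stained cortical cells; cells exposed to compound for about 48 hours before fixation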)
Method in brief: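 Read-out: neuron number by high-content imaging of betaIII-tubulin (Alexa Fluor-488) and Hoechst-labelled rat primary cortical cells.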

[19] = CCTE_Mundy_HCI_Cortical_NOG_BPCount: CCTE's Neurite Outgrowth Assay in rat cortical cells for Branch Point Count, Mundy Lab (AID 2284237);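 note: branch points counted about two days after chemical exposure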
Method in brief: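 Measured 50.33 h after dosing, this morphology endpoint uses rat primary cortical cultures labelled for betaIII-tubulin. Branch points are quantified by high-content imaging, with DMSO as negative control and baseline.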

[20] = CCTE_Mundy_HCI_hNP1_Casp3_7: CCTE's Caspase-Glo 3/7 Assay in human neuroprogenitor cells for Apoptosis, Mundy Lab (AID 2284240)
Method in brief: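 Luminescent caspase-3/7 readout, 26.5 h post-dose, in human neural progenitor cells from WA09 embryonic stem cells. Cells grew 40–44 h at 37 °C, 5% CO2 before chemical addition. Activity analysed as signal increase over DMSO baseline.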

[21] = CCTE_Mundy_HCI_hNP1_CellTiter: CCTE's Cell Titer-Glo 2 Assay in human neuroprogenitor cells for Viability, Mundy Lab (AID 2284241; active = hit-call score of the fitted dose curve at least 0.9, where 1 is the maximum;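 note: a hit is a drop in ATP luminescence versus DMSO meaning reduced viability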)
Method in brief: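 Viability read as luminescent ATP content (CellTiter-Glo, 30 min room temperature) twenty-four hours after dosing, relative to DMSO. Cells: WA09-derived hNP1 neuroprogenitors on poly-L-ornithine/laminin, plated 40 to 44 hours before chemical.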

[22] = CCTE_Mundy_HCI_Cortical_Synap_Neur_Matur_NeuronCount: CCTE's Synaptogenesis and Neurite Maturation Assay in rat cortical cells for Neuron Count, Mundy Lab (AID 2284242; active = hit-call score of the fitted dose curve at least 0.9, where 1 is the maximum;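 note: hits reduce neuron count versus DMSO baseline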)
Method in brief: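 Rat cortical cultures; AraC DIV 5; chemical dosing + media change DIV 7 to DIV 12 (288.33 h readout). Fix, Hoechst, anti-MAP2/anti-synaptophysin immunostain; HCI neuron count vs DMSO baseline.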

Measured: AC50

CCC[CH2][Sn]([CH2]CCC)([CH2]CCC)[O][Sn]([CH2]CCC)([CH2]CCC)[CH2]CCC
active: [1] 77 nM | [2] 32.8 nM | [3] 45.5 nM | [4] 34.5 nM | [5] 33.5 nM | [7] 23 nM | [8] 27.8 nM | [9] 22.1 nM | [10] 14.5 nM | [11] 22.6 nM | [12] 22 nM | [13] 43.6 nM | [14] 31.9 nM | [16] 31.1 nM | [17] 125 nM | [18] 31.1 nM | [19] 27.7 nM | [20] 115 nM | [21] 57.2 nM | [22] 10.8 nM
inactive: [6] | [15]

Reference: PubChem BioAssay (EPA / NIEHS)
